USP17 inh: blocks human USP17 ubiquitin-rhodamine cleavage; AID 1645855; 47,000 tested, 6.5% active; purified USP17, Ub-rhodamine cleavage fluorescence, 3 h; A8MUK1; inhibition, % at 50 µM
OTUD3 inh: blocks human OTUD3 ubiquitin-rhodamine cleavage. inhibition, % at 25 µM. 47,000 tested, 0.7% active. Q5T2D3. purified OTUD3, Ub-rhodamine fluorescence, 2 h
USP30 inh: inhibitors of human USP30 deubiquitinase | Q70CQ3 | inhibition, % at 25 µM | AID 1645860 | purified USP30, Ub-rhodamine cleavage fluorescence | 47,000 tested, 5.3% active
Target sequence (Q70CQ3 whole entry, looked up): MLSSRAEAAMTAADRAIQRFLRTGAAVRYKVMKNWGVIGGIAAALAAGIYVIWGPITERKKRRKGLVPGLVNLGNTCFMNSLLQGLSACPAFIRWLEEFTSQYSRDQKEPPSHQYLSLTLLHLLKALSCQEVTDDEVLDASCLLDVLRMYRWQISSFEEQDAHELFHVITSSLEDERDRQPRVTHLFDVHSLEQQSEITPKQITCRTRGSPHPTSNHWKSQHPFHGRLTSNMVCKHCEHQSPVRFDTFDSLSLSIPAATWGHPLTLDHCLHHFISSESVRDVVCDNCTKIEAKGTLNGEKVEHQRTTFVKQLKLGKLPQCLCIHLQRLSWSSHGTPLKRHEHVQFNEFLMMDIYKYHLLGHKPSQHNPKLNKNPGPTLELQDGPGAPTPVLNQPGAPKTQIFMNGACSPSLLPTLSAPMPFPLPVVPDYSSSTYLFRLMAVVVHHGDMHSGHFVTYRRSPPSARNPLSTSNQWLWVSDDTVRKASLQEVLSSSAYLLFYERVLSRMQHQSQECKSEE
USP28 inh: blocks human USP28 ubiquitin-rhodamine cleavage | AID 1645857 | inhibition, % at 25 µM | purified USP28, Ub-rhodamine cleavage fluorescence, 30 min | 47,000 tested, 3% active | Q96RU2
Active calls of the source: *; · = no result given. Compounds with a hit are over-represented: about 11% of the library has one in this group of screens. No stated cut-off is given here; in the data, active means inhibition above about 30%; inactive means the rest.

SMILES	USP17 inh	OTUD3 inh	USP30 inh	USP28 inh
CCOC(=O)c1ccccc1NC(=O)c1sc(-c2ccccn2)nc1C	3.9	8.2	-9.7	-4.6
O=C(Nc1ccc(C(F)(F)F)cc1)N1CCc2[nH]cnc2C1c1ccccn1 (stereo not drawn)	-29.4	4.8	-1.8	13.7
Cc1ccc2cccc(OCc3nnc(SCC(=O)c4ccc(Cl)cc4)n3C)c2n1	61.3*	21.0	39.4*	5.6
O=C1NC(Cc2c[nH]c3ccccc23)C(=O)NC1Cc1c[nH]c2ccccc12 (stereo not drawn)	1.8	3.3	5.4	9.1
CC(C)NC(=O)N1CCn2c(nnc2C2CCNCC2)C1	1.1	5.3	21.7	7.3
CC(=O)c1cccc(NC(=O)CCS(=O)(=O)c2ccc3c(c2)OCC(=O)N3)c1	-7.4	-14.4	-12.8	-8.3
COc1ccc(Cn2ccc3nc(N4CCCCC4)ncc3c2=O)cc1	71.1*	19.4	28.1	15.2
Cc1ccc(CNC(=O)[C@@H](NC(=O)C2CCN(C(=O)[C@@H](N)Cc3ccccc3)CC2)C(C)C)cc1	-5.7	8.3	30.5*	12.4
Cc1ccc(C(=O)Nc2nnc3n2CCCS3)cc1	-16.4	-6.2	-3.9	32.0*
Cc1cccc(CS(=O)(=O)c2cn(CC(=O)N3CCCCC3)c3ccccc23)c1	1.2	4.4	8.3	7.2
Fc1ccc(-c2cc(CN3CCCC3)[nH]n2)cc1	8.3	9.1	24.6	5.4
Cc1cccc(C)c1NC(=O)Cn1c(=O)n(C2CCCC2)c(=O)c2ccccc21	6.4	4.5	10.7	-16.8
COc1cccc(NC(=O)Nc2ccc3nc4n(c(=O)c3c2)CCCC4)c1	33.9*	13.0	27.3	55.2*
O=C(COc1ccccc1F)NCc1cnn2ccccc12	6.9	8.6	8.4	9.5
Cc1ccc(NC(=O)c2nn(C)c3ccccc3c2=O)cc1	14.2	-1.1	-2.9	-8.7
CC(CCc1ccccc1)n1c(O)c(C2NCCc3c2[nH]c2ccccc32)c(=O)[nH]c1=O (stereo not drawn)	-24.9	-17.3	-103.7	-14.5
O=C(CN1CCCN(Cc2ccccc2)S1(=O)=O)Nc1ccc(F)cc1	21.4	14.7	33.0*	16.7
COc1ccc(C(=O)Nc2cc3c4c(c2)CC(=O)N4CCC3)cc1	5.4	-10.3	-34.0	49.4*
O=C(c1cc2c(s1)-c1ccccc1S(=O)(=O)C2)N1CCN(c2ccccc2F)CC1	11.0	2.1	26.1	25.2
CCOc1ccc(-c2ccc3nnc(SCC(=O)Nc4cccc(C(C)=O)c4)n3n2)cc1	61.5*	16.7	47.8*	43.4*
CC1CCC2(C(=O)O)CCC3(C)C(=CCC4C5(C)CCC(O)C(C)(C)C5CCC43C)C2C1C (mixture of isomers)	22.5	15.2	40.2*	16.4
COc1ccc(-n2nnnc2CNC(=O)C2CC(=O)N(c3ccc(Cl)cc3)C2)cc1 (stereo not drawn)	-13.1	-12.4	-14.3	-4.0
COCCNC(=O)Cn1nnc(-c2ccc(-c3ccc(OC)cc3)cc2)n1	26.2	11.8	34.5*	10.7
O=c1c(NCCN2CCCC2)nc2ccncc2n1Cc1ccccc1	66.1*	3.5	·	·
C[C@H](NC(=O)[C@H](Cc1ccccc1)NC(=O)N1CCn2c1nc1ccccc12)C(=O)O	17.3	13.7	14.7	16.9
SMILES	USP17 inh	OTUD3 inh	USP30 inh	USP28 inh
CC(C)=CCC/C(C)=C/CC/C(C)=C/Cc1c(C)cc(O)cc1O	38.7*	17.6	27.2	32.2*
Cc1ccc(C(=O)c2cn(CC(=O)Nc3ccc4c(c3)OCO4)c3ccccc3c2=O)cc1	84.9*	22.2	79.5*	13.0
CC(C)Cc1nc2sc3c(SCC(=O)NC4(c5ccccc5)CCCC4)ncnc3c2c2c1CCC2	42.2*	7.9	25.8	19.9
COc1ccccc1C(=O)CN1C(=O)c2ccccc2OC(c2ccccc2)C1=O (stereo not drawn)	5.6	1.0	4.9	6.8
COc1ccc(NC(=O)CCc2c(C)c3c(C)nn(-c4ccccc4)c3n(C)c2=O)cc1OC	16.5	2.3	2.6	7.9
Fc1ccccc1N1CCN(c2ncc3c(n2)CCN(Cc2ccccn2)C3)CC1	50.6*	-14.7	17.2	5.7
CC(NC(=O)c1ccccc1)c1nc(-c2ccc(S(=O)(=O)N3CCCC3)cc2)no1 (stereo not drawn)	43.5*	11.9	16.8	15.9
CC1(C)CC(=O)C2=C(C1)Nc1ccccc1N(Cc1ccccc1)C2c1ccccc1Cl (stereo not drawn)	28.3	-2.6	1.0	-4.0
CCN(CC)c1ccc(CN(C(=O)c2ccco2)c2ccccn2)cc1	14.8	14.3	13.2	17.9
Cc1cc(NC(=O)COc2ccc3oc4ccccc4c3c2)no1	78.4*	-2.6	21.1	5.0
CCn1c(=O)c2ccccc2n(Cc2nc(-c3ccc(OC)cc3)no2)c1=O	35.5*	9.3	21.5	1.7
c1cncc(-c2nc(Nc3ccc4c(c3)OCCCO4)c3ccccc3n2)c1	40.1*	-17.6	-13.6	6.1
Fc1cc(F)c2[nH]cc(-c3nnnn3-c3ccc4ccccc4c3)c2c1	·	13.1	71.0*	45.5*
COc1cccc(CN2C[C@@]34CN(C(=O)NC5CCCC5)C[C@@H](C[C@@H]3S2(=O)=O)O4)c1	11.3	5.3	16.6	9.9
O=C(Nc1cccc(S(=O)(=O)NC2=NCCC2)c1)c1cc(-c2ccccc2)n[nH]1	38.8*	8.6	36.8*	42.5*
O=C(CN(Cc1ccc(F)cc1)C(=O)Cn1nnc(-c2ccc(F)cc2)n1)NC1CCCC1	4.8	0.9	20.8	7.9
CCCN1CCN(C(=O)Cn2c(=O)n(-c3ccccc3)c3ncccc32)CC1	-18.9	-10.6	-35.7	-19.7
CC1Cc2cc(S(=O)(=O)N3CCC(C(=O)NCc4cccnc4)CC3)ccc2N1C(=O)C1CC1 (stereo not drawn)	-1.2	-2.1	-2.1	-11.3
Cn1c(=O)c2c(nc(N3CCOCC3)n2CC(=O)c2ccccc2)n(C)c1=O	4.0	5.0	21.3	4.8
CCOc1ccc(NS(=O)(=O)c2ccc(NC(=O)COc3ccccc3C)cc2)cc1	23.3	0.4	43.0*	11.3
CC1OC2CC(O)C1(O)C1=C2C(O)=C(C(N)=O)C(=N)C1=O (stereo not drawn)	62.5*	51.0*	-22.6	59.8*
COc1ccc(C(=O)c2c[nH]c3ccccc3c2=O)cc1	32.4*	14.0	·	·
Cc1oc2ncn3nc(C(C)Oc4cccc5ccccc45)nc3c2c1C (stereo not drawn)	32.5*	-12.8	-143.7	-9.2
COc1ccc(-c2noc(CC(=O)Nc3cccc(OC)c3)n2)cc1	24.8	-5.5	-18.3	0.0
COc1ccc(CCNC(=O)c2ccccc2N2C(=O)N3CCc4c([nH]c5ccc(OC)cc45)[C@@]3(C)C2=O)cc1	42.9*	15.1	40.6*	-1.6
Cc1cc(C)nc(N2CCC(S(=O)(=O)c3ccc(-c4ccco4)cc3)CC2)n1	2.6	-18.9	-60.2	-15.0
OC(CN1CCN(c2ccccc2)CC1)c1c[nH]c2ccc(F)cc12 (stereo not drawn)	-11.6	-14.6	-57.8	-17.7
Cc1cccc(C)c1NC(=O)c1ccn(COc2ccccc2)n1	-0.6	0.0	15.0	36.0*
